# Reference: PubChem BioAssay (NCI)
# This is part of a sample that, as a whole, favours compounds with a hit. Of some 83,000 tested, about 20% had one in any assay.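 Method: cells in 96-well plates; compound added at one concentration; 48 h incubation; percent growth measured; values under 10 scored active.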 A number with no mark means an inactive call. Calls of active or inactive are those of the source.
# Legend:
# Assay in all cases: NCI-60 one-dose screen, 48 h (100 = growth as untreated, 0 = no growth, -100 = all killed)
# Settings in all cases: 10 µM unless noted
# NCI-H23 lung = test system: NCI-H23 lung
# NCI-H226 lung = test system: NCI-H226 lung
# NCI-H322M lung = test system: NCI-H322M lung
# HOP-62 NSCLC = test system: HOP-62 NSCLC
# NCI-H460 lung = test system: NCI-H460 lung
# HOP-92 NSCLC = test system: HOP-92 NSCLC
# NCI-H522 lung = test system: NCI-H522 lung
# A549/ATCC NSCLC = test system: A549/ATCC NSCLC
# 786-0 renal = test system: 786-0 renal
# COLO 205 colon = test system: COLO 205 colon
Structure (SMILES),growth (NCI-H23 lung),growth (NCI-H226 lung),growth (NCI-H322M lung),growth (HOP-62 NSCLC),growth (NCI-H460 lung),growth (HOP-92 NSCLC),growth (NCI-H522 lung),growth (A549/ATCC NSCLC),growth (786-0 renal),growth (COLO 205 colon)
O=C(NCc1ccccc1)C(Cl)Cl,104%,93.3%,102%,98.6%,108%,95.1%,101%,97.4%,104%,116%
CCCCCCCCCN(CCCCCCCCC)C(C)C(=O)c1ccc2cc(Br)c3ccccc3c2c1 (stereo not given),77.6%,102%,116%,95.6%,110%,72.8%,96.5%,86.1%,90.4%,81.9%
CCOC(=O)Nc1ccc2c(c1)/C(=N\NC(=S)NC)c1ccccc1-2,93.8%,107%,92.3%,108%,65.1%,85.9%,68%,55.7%,64.4%,106%
COc1cc(/C=C/C(=O)/C=C/c2ccc(-n3ccnc3)cc2)ccc1O,60.6%,77.9%,94.8%,97.9%,76.4%,85.2%,89.5%,69.3%,107%,52.4%
CCOC(=O)c1cc(C#N)n2ncc3ccccc3c12,94.1%,91.2%,102%,90.8%,101%,80.7%,93.3%,100%,95.7%,118%
COc1ccc(-c2ccc(NNC(=O)c3ccc(F)cc3)nn2)cc1OC,83.7%,70%,72.2%,57.6%,93.2%,8.49% (active),72.8%,72.4%,63.4%,75.6%
CC(C)=CCC[C@](C)(O)[C@H]1CC[C@]2(C)[C@@H]1CC[C@@H]1[C@@]3(C)CC/C(=N/O)C(C)(C)[C@@H]3CC[C@]12C,-56.9% [100 µM] (active),11.3% [100 µM],-1.07% [100 µM] (active),-50.9% [100 µM] (active),-7.45% [100 µM] (active),-62% [100 µM] (active),-28.9% [100 µM] (active),-70.4% [100 µM] (active),-21.1% [100 µM] (active),-43.5% [100 µM] (active)
C=C(C)[C@@H]1CC[C@]2(C(=O)OC)CC[C@]3(C)[C@H](CC[C@@H]4[C@@](C)(CCc5nn[nH]n5)[C@H](C(=C)C)CC[C@]43C)[C@@H]12,-13.8% [100 µM] (active),-19.9% [100 µM] (active),9.71% [100 µM] (active),-72.7% [100 µM] (active),-59.3% [100 µM] (active),-39.8% [100 µM] (active),-25.3% [100 µM] (active),2.03% [100 µM] (active),-8.74% [100 µM] (active),-62.9% [100 µM] (active)
CCCN1CC(c2ccc(OC)c(OC)c2)=C(c2cn(C(=O)OCC)c3ccccc23)C1=O,65.8%,76.8%,90.6%,45.9%,37.1%,26.2%,24%,46.3%,54.6%,41.7%
CC1(C)CC[C@]23CC[C@]4(C)[C@H](CC[C@@H]5[C@@]6(C)C/C(=C/c7ccncc7)C(=O)C(C)(C)[C@@H]6CC[C@]54C)[C@H]2[C@H]1OC3=O,61.4% [100 µM],77.4% [100 µM],96.5% [100 µM],10.2% [100 µM],51% [100 µM],16.8% [100 µM],50.9% [100 µM],70.1% [100 µM],31% [100 µM],90.5% [100 µM]
CCOc1ccc(/C=C(\C#N)c2cc3ccccc3[nH]2)cc1,78.6%,90%,87.1%,54.7%,36.2%,87.4%,32.8%,38%,89.5%,49.4%
CC1Cc2c(Cl)ncnc2N(C)c2ccccc21 (stereo not given),18.6%,1.16% (active),26.8%,22.8%,21.2%,26%,57.7%,16.6%,4.7% (active),-81.1% (active)
Oc1c(CNCCNCc2cc(Cl)cc(Cc3ccccc3)c2O)cc(Cl)cc1Cc1ccccc1,17.4%,9.76% (active),23.4%,19.4%,8.13% (active),45.1%,43.7%,13.9%,-3.97% (active),8.84% (active)
Cn1ncc2c(Nc3ccc(O)cc3)nc(Cl)nc21,107%,91.2%,96.6%,95.8%,108%,104%,88%,96%,111%,108%
CCOC(=O)c1cnc2ccc(Br)cc2c1Nc1cccc(S(N)(=O)=O)c1,93%,88.6%,105%,97.1%,105%,91.1%,96.6%,101%,105%,128%
Cc1cc(C)c(O)c(CNCCCNCc2cc(C)cc(C)c2O)c1,81.7%,91.4%,45.7%,74.9%,40.7%,40.5%,42.4%,78.8%,80%,9.05% (active)
Cc1cccc(C[C@H](NC(=O)Nc2ccc(Cl)cc2F)C(=O)N[C@@H]2C(=O)N3C[C@H](OC(=O)CCN(C)C)C[C@H]3C(=O)N3CCCC[C@H]3C(=O)N[C@@H](C)C(=O)N3C[C@H](C)C[C@H]3C(=O)O[C@H]2C)c1,34.4%,28%,59.2%,35%,13.6%,19.1%,24.6%,25.4%,22.5%,9.51% (active)
CCOC(=O)c1nn(C2CCCCO2)c2ccc(NC(=O)CSc3nc4ccccc4c(=O)[nH]3)cc12 (stereo not given),102%,97.6%,92.5%,88.2%,98.9%,92.5%,100%,99.4%,91%,126%
O=C(NCCCNC(=O)OCc1ccc2c(Br)cc(Br)c(O)c2n1)OCc1ccc2c(Br)cc(Br)c(O)c2n1,-46.3% (active),2.3% (active),32.7%,-19.1% (active),4.8% (active),-80.3% (active),-60.9% (active),6.61% (active),-58.9% (active),-76.8% (active)
O=C1CC(c2ccccc2)Cc2nc3ccc(Br)cc3cc21 (stereo not given),39.6%,24.1%,35.9%,40.4%,4.63% (active),40.1%,-3.56% (active),23.8%,41.2%,-36.3% (active)
Cn1cc(-c2nnc(-c3ccccc3)s2)c2cc(Br)cnc21,85%,64%,88.2%,74.3%,95.4%,42.3%,89.5%,83.1%,99.6%,104%
O=C(Nc1cccc2ccccc12)c1cc2ccccc2cc1O,8.03% (active),12.5%,-4.28% (active),12.5%,7.16% (active),-22% (active),9.44% (active),11.3%,22.2%,112%
O=C(NNc1ccc(-c2ccccc2)nn1)c1ccc(F)cc1,104%,98.7%,94.3%,106%,99.1%,91.5%,95.2%,98.4%,78%,112%
Cc1ccc(-c2cn(C/C=C3\C=CN(S(=O)(=O)c4ccccc4)CC3)nn2)cc1,96.1%,99.5%,95.8%,97.6%,99.1%,92.7%,93.3%,104%,101%,129%
COc1cc(/C=C/C(=O)/C=C/c2ccc(-n3ccnc3C)cc2)ccc1O,64%,89.1%,100%,88.5%,81.2%,95.1%,81.4%,62.1%,97.2%,60.1%
C=C(C)[C@@H]1CC[C@]2(COCCCN)CC[C@]3(C)[C@H](CC[C@@H]4[C@@](C)(CCCNCCCN)[C@H](C(=C)C)CC[C@]43C)[C@@H]12,-53.5% [100 µM] (active),-41.6% [100 µM] (active),-76.2% [100 µM] (active),-47.7% [100 µM] (active),-74.7% [100 µM] (active),-69.5% [100 µM] (active),-49.8% [100 µM] (active),-55.7% [100 µM] (active),-49.7% [100 µM] (active),-50.3% [100 µM] (active)
